High-throughput results (PubChem BioAssay)
ELG1 DNA repair: qHTS screen for small molecules that inhibit ELG1-dependent DNA repair in human embryonic kidney (HEK293T) cells expressing luciferase-tagged ELG1. HEK293T ELG1-luciferase reporter, luminescence, 16 h; DNA damage induced by 5-fluorouridine. Potency, µM (titrated, usually from 46.1 µM), inactives show at the top dose activity change, negative = inhibition, usual class: inhibitors. hit rate 2.3% among 330,000. AID 504467, 2011; also: % is scaled to controls: 0 for no effect and ±100 for the full control effect; nearly all actives have a fitted effect of over 55% in size
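Quantitative HTS, concentration-response format. 2,000 cells/well co-treated with 5-fluorouridine and compound, 16 hr in 5% CO2 at 37 °C; ONE-Glo luminescence read after 30 min.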
FLuc modulator: qHTS profiling assay for firefly luciferase inhibitor/activator using purifed enzyme and Km concentrations of substrates (counterscreen for miR-21 project); Luciferin 4-monooxygenase (Photinus pyralis), P08659; purified FLuc, Km substrates, luminescence inhibition; Potency, µM (highest dose often 57.5 µM), without a hit: at the top dose activity change, negative = inhibition, most hits filed as inhibitors; hit rate 6.9% among 360,000; AID 588342, 2011;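 also: plate controls were vehicle for no effect and reference inhibitor for full effect; nearly all actives have a fitted effect of over 55% in size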
Target sequence (P08659 whole entry, looked up): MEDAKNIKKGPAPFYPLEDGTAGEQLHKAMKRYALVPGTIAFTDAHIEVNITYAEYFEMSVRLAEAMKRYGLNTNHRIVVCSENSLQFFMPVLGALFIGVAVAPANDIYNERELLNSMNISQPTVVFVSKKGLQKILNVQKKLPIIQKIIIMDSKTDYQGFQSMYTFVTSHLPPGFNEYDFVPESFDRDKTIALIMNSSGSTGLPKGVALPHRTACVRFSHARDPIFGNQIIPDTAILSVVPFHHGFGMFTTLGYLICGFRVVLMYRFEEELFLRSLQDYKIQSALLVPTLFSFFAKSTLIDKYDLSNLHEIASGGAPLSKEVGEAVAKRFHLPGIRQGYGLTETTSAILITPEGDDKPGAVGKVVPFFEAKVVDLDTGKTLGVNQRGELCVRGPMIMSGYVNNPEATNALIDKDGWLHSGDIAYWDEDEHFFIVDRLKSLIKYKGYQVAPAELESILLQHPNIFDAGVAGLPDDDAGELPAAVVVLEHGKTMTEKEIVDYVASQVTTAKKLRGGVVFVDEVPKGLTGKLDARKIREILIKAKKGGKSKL
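Purified P. pyralis luciferase, 10 nM final, with Km-level 10 uM D-luciferin and 10 uM ATP in 50 mM Tris acetate pH 7.5, 10 mM Mg acetate, 0.01% Tween-20, 0.05% BSA; 6-point qHTS titration about 60 µM downward; luminescence read.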
SMN2 splice up: qHTS Assay for Enhancers of SMN2 Splice Variant Expression. AID 1458, 2008. Potency, µM (series often up to 46.1 µM), for inactives: at the highest dose activity change, positive = activation, hits mostly activators. HEK293 SMN2-luciferase splicing reporter, luminescence, 30-36 h. hit rate 2.8% among 210,000; also: % of control where 0% means no effect; nearly all actives have a fitted effect of over 55% in size
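qHTS luciferase splicing reporter: luminescence rises when SMN2 exon 7 is included in transfected HEK293 cells. Compound exposure lasted 30-36 h at 37C, with 4.5 mM final sodium butyrate as control, followed by a ONE-Glo read.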
Rab9 prom act: qHTS Assay for Rab9 Promoter Activators; Huh7 Rab9 promoter-luciferase reporter, luminescence, 24 h; AID 485297, 2010; hit rate 2.8% among 320,000; Potency, µM (top dose mostly 9.22 µM), inactives show at the highest dose activation, negative = inhibition, actives largely listed as activators; also: % of control where 0% means no effect; nearly all actives have a fitted effect of over 60% in size
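Huh7 cells stably carrying Rab9 promoter–luciferase reporter, plated 1500 cells/well, compound added after 2 h and incubated 24 h at 37 °C; luciferase luminescence then read after 10 min with detection reagent.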
ELG1 genotox: qHTS screen for small molecules that induce genotoxicity in human embryonic kidney (HEK293T) cells expressing luciferase-tagged ELG1 | AID 504466, 2011 | Potency, µM (titrated, usually from 46 µM), for inactives: at the top dose activity change, positive = activation, usual class: activators | hit rate 1.3% among 330,000 | HEK293T ELG1-luciferase reporter, luminescence, 16 h; also: % of control where 0% means no effect; nearly all actives have a fitted effect of over 60% in size
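Quantitative HTS format in 1536-well plates. HEK293T ELG1-luciferase reporter cells receive test compound and are incubated 16 hr at 37 °C, 5% CO2; ONE-Glo added, 30 min room temperature, then luminescence read.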
NPC1 prom act: qHTS Assay for NPC1 Promoter Activators; Huh7 NPC1 promoter luciferase reporter, 24 h; Potency, µM (doses to about 9.22 µM), for the others: top-dose activation, actives largely listed as activators; hit rate 2.4% among 320,000; AID 485313, 2010; also: % of control where 0% means no effect; nearly all actives have a fitted effect of over 60% in size
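Compounds in DMSO were transferred onto Huh7 NPC1-luciferase reporter cells pre-incubated 2 h; after 24 h at 37 °C, Amplite reagent was dispensed and luminescence recorded 10 min later.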
Starred values were filed as active, the others as inactive; ? = inconclusive; / = not tested or not shown; [ ] = dose if it differs, or a comment. Most compounds without a hit are left out; they make up all but 9.2% or so of the library. Calls follow the shape of the dose curve; as a rule, active = well fitted curve in the direction sought with a large enough effect; inconclusive = small, poorly fitted or top-dose-only effect, or another doubt; inactive = no such curve, though single readings can be large; an effect the other way counts as inactive or inconclusive. Potency is read from the fitted curve at half-maximal effect.

SMILES | ELG1 DNA repair | FLuc modulator | SMN2 splice up | Rab9 prom act | ELG1 genotox | NPC1 prom act
O=C(CSc1nnc(-c2ccco2)o1)c1ccc([N+](=O)[O-])cc1 | -1% | -2% | / | -1% | 0% | 5%
CCOc1ccc(-c2nc(C#N)c(NCc3ccc4c(c3)OCO4)o2)cc1 | ? | -15% | ? | 16% | 4% | 11%
Cc1cc(Cl)ccc1N=c1ssnc1Cl | 16µM* | ? | -23% | -1% | -23% | 0%
O=C(NC(=S)Nc1cc([N+](=O)[O-])ccc1O)c1ccc2c(c1)OCO2 | ? | 1.5µM* | / | 0.32µM* | 1µM* | 0.32µM*
CCN(c1ccc(NC(=O)COC(=O)c2cccs2)cc1)C(C)C | ? | 8.5µM* | ? | 13% | 0% | -1%
COc1ccc2nc(NC(=O)CSC3=NCCS3)sc2c1 | 14% | 17µM* | -7% | ? | -1% | ?
CN(C)c1ncc2nc(CCc3ccccc3)c(=O)n(C[C@H]3CCCO3)c2n1 | / | / | -9% | / | / | /
Fc1ccc(Nc2ccc3ccccc3n2)c(F)c1 | ? | 0.76µM* | 5µM* | 0.13µM* | 0.82µM* | 0.4µM*
COc1ccc(CCN(C)C(=O)c2cc(S(=O)(=O)NCc3ccccc3)ccc2C)cc1OC | 8.2µM* | 8% | / | -10% | -8% | 0%
Nc1ccc2c(c1)C/C(=C/c1ccco1)C2=O | ? | 0.6µM* | ? | 2µM* | 21µM* | 2.8µM*
O=c1[nH]c2ccccc2c2ccccc12 | ? | -11% | 20% | -11%[46.1 µM] | 2% | -1%[46.1 µM]
CC(C)Cc1ccc(/C=C/C(=O)N2CCOCC2)cc1 | ? | 11µM* | 13µM* | 2.2µM* | ? | 2.8µM*
O=C(Cc1sc(-c2ccccc2)nc1-c1ccccc1)Nc1ccccc1 | ? | -19% | 12% | -4% | 6% | 0%
CCCOc1ccc(/C=N/Nc2cc(N3CCOCC3)ncn2)c(O)c1 | 2.9µM* | -5% | / | -45% | 18% | -39%
COc1ccc(C(=O)N(C)C(C)c2ccon2)cc1OC1CCN(C(C)C)CC1 (stereo not given) | 14% | 1% | / | -2% | 17% | -2%
N/C(=N\OC(=O)COc1ccc2ccccc2c1)c1ccccn1 | ? | ? | -4% | 22% | 6% | 13%
CC(=O)c1ccc(NC(=O)c2ccc(N3CCCC3=O)cc2)cc1 | ? | -12% | / | -1% | 2% | 1%
Cc1oc(-c2ccccc2)nc1CS(=O)CC(=O)NC1CCCCCC1 (stereo not given) | 14% | -4% | / | 0% | 0% | 0%
NC(=O)c1ccccc1NC(=O)CN1CCCCCC1 | 8% | 4% | / | 0% | -6% | 18%
Cc1nc2ccc(C(=O)OCc3ccccc3Br)cc2nc1C | ? | 12µM* | 8% | 1.1µM* | ? | 3.2µM*
CC(=O)Nc1ccc(S(=O)(=O)N2CCN=C2SCc2ccc([N+](=O)[O-])cc2)cc1 | ? | 4% | / | -21% | -16% | -21%
CCOc1ccc(C(c2c(C)[nH]n(-c3ccccc3)c2=O)c2c(C)[nH]n(-c3ccccc3)c2=O)cc1OC | / | 3µM* | -1% | / | / | /
Cc1ccc(Oc2cnc3ccccc3n2)cc1 | 22% | 12µM* | 5% | ? | 7% | ?
CC(C)C(=O)Nc1cccc(-c2nc3ccccc3o2)c1 | -8% | -13% | 15% | 3% | ? | -1%
CCCCN(C(=O)CNC(=O)c1cccs1)C(C(=O)NC1CCCC1)c1ccncc1 (stereo not given) | 10% | 7.6µM* | / | -4% | 5% | 0%
